Screens: PubChem BioAssay, several laboratories
Compounds with a hit are over-represented: about 2% of the library has one in this group of screens.
Yp Topo-I inh = blocks Yersinia pestis topoisomerase I activity; activity, % at 10 µM; AID 504884; 360,000 compounds, 0.064% hits; Y. pestis Topo-I cleavage product accumulation, plate reader; in the data active = activity above about 50%, passing the limit was not always enough
PrP 5UTR inh = inhibition of PrP 5' UTR reporter expression; inhibition, % (test concentration not listed); 340,000 compounds, 0.35% hits; AID 488862; cell-based PrP 5' UTR mRNA reporter, plate reader; in the data active = inhibition above about 52%; also: 0 = median of the neutral control wells
PrPC surface inh = reduces human prion protein on the cell surface. inhibition, % at 13.8 µM. cell surface PrPC, TR-FRET read-out. AID 720596. 370,000 compounds, 0.43% hits. P04156; in the data active = inhibition above about 24%; also: 0% = median of the test wells and 100% = reference compound wells
PfHsp40 yeast = restores yeast growth despite PfHsp40 toxicity. S. cerevisiae expressing PfHsp40, growth rescue, ATP luminescence. growth rescue, % at 12.5 µM. 340,000 compounds, 0.68% hits. AID 504582; in the data active = growth rescue above about 28%, passing the limit was not always enough;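 also: yeast W303a lacking pdr1 and pdr3 grown in galactose medium; growth measured after three days at 30 °C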
CCHF vOTU inh = CCHFV vOTU protease inhibition; Pep-AMC fluorescence; inhibition, % at 11.5 µM; 370,000 compounds, 0.55% hits; in the data active = inhibition above about 30%; also: 0% = vehicle wells with enzyme and 100% = no enzyme wells
BJeLR lethal = kills HRASV12-expressing BJeLR cells | 300,000 compounds, 0.17% hits | inhibition, % (test concentration not listed) | BJeLR (HRASV12) viability, CellTiter-Glo ATP luminescence, 48 h; in the data active = inhibition above about 50%
PrPC TRFRET cf = confirmation of inhibitors of cell surface human prion protein; shares compounds with PrPC surface inh; cell surface PrPC level, TR-FRET; inhibition, % at 13.8 µM; 1,500 compounds, 65% hits; AID 743200; in the data active = inhibition above about 25%
LD9 tox = kills or reduces viability of LD9 cells in PrPc counter-screen; shares compounds with PrPC surface inh; LD9 cells cytotoxicity, luminescence viability; inhibition, % at 13.8 µM; 1,500 compounds, 29% hits; in the data active = inhibition above about 9.5%
* marks the source's active call; other numbers are inactive results; u = inconclusive; x = no result shown.

SMILES	Yp Topo-I inh	PrP 5UTR inh	PrPC surface inh	PfHsp40 yeast	CCHF vOTU inh	BJeLR lethal	PrPC TRFRET cf	LD9 tox
CCc1cc2ccccc2nc1SCC(=O)Nc1cc(C)on1	15	-3	30*	0	-2	3	69*	-2
S=C(NCc1cccc(Cl)c1)OC1CCC12CCC(c1ccccc1)CC2 (stereo not given)	x	x	6	x	6	x	x	x
O=[N+]([O-])c1c(Nc2cccc(O)c2)cc(Cl)c2nonc12	-9	-27	85*	0	6	79*	92*	98*
Clc1ccc(N2CCOCC2)nn1	3	-11	-7	-2	-4	-5	x	x
CC(C)c1onc(C(=O)N2CCN(c3ccccc3)CC2)c1[N+](=O)[O-]	-9	-8	-4	1	-1	8	x	x
COCCCNc1ccn2nc(-c3ccc(OCc4ccccc4)cc3)cc2n1	14	x	42*	x	22	x	30*	2
Cc1ccc2cccc(NS(=O)(=O)c3ccccc3)c2n1	x	x	34*	x	5	69*	67*	71*
Cc1cc(NC(=O)Cc2cn(C)c3ccccc23)ccc1Oc1cccnc1	x	x	5	x	-4	x	x	x
O=C1C=CC2C3C(=O)N(c4ccccc4)C(=O)C3C1N2Cc1ccccc1 (stereo not given)	3	-15	49*	-2	29	x	4	99*
Cc1cccc(NS(=O)(=O)c2ccc3oc(=O)ccc3c2)c1C	-1	2	37*	0	-8	2	20	-6
COc1cccc(C2c3c(ncn(-c4ccccc4)c3=N)Oc3ccc4ccccc4c32)c1OC (stereo not given)	x	x	5	x	x	x	x	x
O=S1(=O)c2ccc(Br)cc2OC[C@@H](Cc2ccccc2)N1Cc1cn(CCC2OCCCO2)nn1	x	x	-4	x	-8	x	x	x
CCC(C)C(=O)Nc1cc(C(=O)OC)ccc1C(=O)OC (stereo not given)	-7	-18	x	-1	x	1	x	x
CC(=O)NC(CSc1cc(C)nc2ccc(Br)cc12)C(=O)O (stereo not given)	4	-9	32*	-1	-9	-3	57*	-4
COc1ccc(S(=O)(=O)NCc2ccco2)cc1C(=O)N1CCOCC1	5	-11	3	0	4	-2	x	x
COC(=O)c1sc(S(=O)(=O)Nc2c(C)nn(C)c2C)c(C(=O)OC)c1C	-5	-9	3	-1	0	x	x	x
CCOc1ccc2nc(NC(=O)c3ccco3)sc2c1	-10	14	31*	-3	4	22	39*	14*
CC(=O)Nc1cc2nc3ccccc3oc-2cc1=O	x	x	-9	x	2	x	x	x
Cc1nc2cc(NC(=O)N3CCN(c4ccccn4)CC3)ccc2o1	4	-24	0	1	-9	1	x	x
CCN(CC)C(=S)Nc1cc(C(=O)OC)ccc1C(=O)OC	1	3	25*	1	-28	1	4	-6
O=C(CSc1nnc(NC(=O)c2ccccc2F)s1)NCc1ccc(F)cc1	1	-33	35*	0	20	13	9	-8
C/C(=N\OC(=O)c1ccc(Br)cc1)c1ccccn1	0	-23	2	0	6	0	x	x
NC(=O)COC(=O)c1ccc2noc(-c3ccccc3)c2c1	6	-23	37*	-1	1	-3	30*	-8
Cc1c(Cl)cnc(NC(=O)COC(=O)c2cccs2)c1Cl	-2	4	-2	0	-4	x	x	x
O=C(NNc1ccccc1)OCc1ccccc1	0	x	25*	x	-4	x	18	-7
SMILES	Yp Topo-I inh	PrP 5UTR inh	PrPC surface inh	PfHsp40 yeast	CCHF vOTU inh	BJeLR lethal	PrPC TRFRET cf	LD9 tox
C[C@@H]1OC(C2CCCCC2)N(C)[C@H]2C[C@H]3c4[nH]c5c(-c6ccccc6)cccc5c4CCN3C(=O)[C@@H]12 (stereo not given in full)	x	x	-11	x	-18	x	x	x
Nc1ccc2cc3[nH]c4cc(N)ccc4c3nc2c1	-66	-37	27*	1	-68	x	11	31*
CCCCCCC(=O)Nc1cc2c(C)cc(=O)oc2cc1C	6	-8	-8	0	-2	1	x	x
COc1ccc(CN(Cc2nc3ccccc3c(=O)[nH]2)C(=O)NC2CCCCC2)cc1	25	-14	25*	-1	5	3	-1	-2
Cc1sc2ncnc(Sc3ccccc3C(=O)O)c2c1C	-5	-18	94*	0	10	-10	121*	-1
S=c1nc(Cc2ccccc2)[nH]c2ccccc12	0	1	31*	2	12	-9	26*	-4
Nc1ncnc2c1ncn2[C@@H]1O[C@H](C(=O)N[C@@H](CCc2ccccc2)C(=O)N2CCN(C(=O)N3CCOCC3)CC2)[C@@H](O)[C@H]1O	x	x	7	x	-3	x	x	x
C/C(=N/NC(=O)CN1CCN(Cc2ccccc2Cl)CC1)c1cccc(O)c1	x	x	-5	x	-4	x	x	x
O=C(OCc1cn(Cc2ccc(C(F)(F)F)cc2)nn1)N1CCCC1	x	x	-1	x	-3	x	x	x
NC(=S)N/N=C1\CC(n2nnn(-c3cccc(Cl)c3)c2=S)C2COC1O2 (stereo not given)	0	-26	28*	1	-2	-16	42*	-4
Cc1ccc(N(C(=O)c2snc(C(N)=O)c2N)C(C(=O)NCCC(C)C)c2ccco2)cc1 (stereo not given)	u	-2	27*	2	5	2	34*	2
S=C1NC2=C(C(c3ccc(Br)cc3)N1)N1CCC2CC1 (stereo not given)	4	-23	26*	-1	0	4	25*	0
O=C(Nc1ccc(F)cc1F)c1cc(-c2ccc(Cl)cc2)nc2ccccc12	x	x	-11	x	-6	x	x	x
c1ccc(-c2cccc(CNc3nc(-c4ccccn4)nnc3-c3ccccc3)c2)cc1	x	x	33*	x	x	x	36*	25*
CCCC(=O)NC1CCc2cc(OC)c(OC)c(OC)c2-c2ccc(OC)c(=O)cc21 (stereo not given)	-2	50	-10	-1	23	x	x	x
Cc1cccc(NC(=O)c2cc(S(=O)(=O)N3CCc4ccccc43)cn2C)c1C	7	-13	44*	2	15	0	14	-7
COc1cc(OCc2ccccc2)c2c(CCC(=O)O)cc(=O)oc2c1	10	-17	11	2	-288	x	x	x
O=S(c1ccc2ccccc2c1)c1cnns1 (stereo not given)	-3	3	34*	-1	-3	x	6	76*
Oc1ccc(-c2cnc3c(Nc4cccc(OC(F)(F)C(F)F)c4)nccn23)cc1	10	x	25*	x	16	x	25*	-3
CC(C)CC(=O)/C(=C/c1ccc(N(C)C)cc1)n1cncn1	-3	-3	6	-1	9	7	x	x
